This is an account of results in PubChem BioAssay (NCATS).

Several values for one entry are separate records, joined by “and”; a condition that tells them apart may be missing. Equal values may be shown once. Results filed as inconclusive are left out. Activity calls are given as the source filed them. Unless noted, calls come from the whole dose curve; as a rule, active = well fitted curve in the direction sought with a large enough effect; inconclusive = small, poorly fitted or top-dose-only effect, or another doubt; inactive = no such curve, though single readings can be large; an effect the other way counts as inactive or inconclusive.

The nature of experiment [1]: qHTS assay for small molecule activators of the p53 signaling pathway (AID 651743; active = well fitted activation curve with a large enough effect in the signal ratio, not every such curve was filed as active; the % refers to the signal ratio; note: potency is the fitted concentration of half-maximal effect; for activation: % of control where 0% means no effect). Particulars: HCT-116 p53RE-bla, beta-lactamase FRET ratio, 16 h; activation: stronger effect = higher value. Put shortly:
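Reporter: beta-lactamase driven by p53 response elements, stably integrated in HCT-116 cells. Cells seeded at 4,000/well, 5 h preincubation, compound (DMSO) 16 h at 37 C; B/G FRET substrate 2 h RT; fluorescence intensity read.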
In general terms: qHTS replaces the single test concentration by a dilution series.

The nature of experiment [2]: qHTS assay for small molecule activators of the nuclear factor-kappa B (NF-kB) signaling pathway (AID 651749; active = well fitted activation curve with a large enough effect in the signal ratio; the % refers to the signal ratio; note: % of control where 0% means no effect). Particulars: NF-kB-bla ME-180 cells, beta-lactamase FRET ratio, 16 h; stronger effect = higher value. Put shortly: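 NF-kB-bla ME-180 cells, 2,000/well; 23 nL compound or DMSO pinned; 16 hr, 37C/5% CO2; beta-lactamase FRET read-out.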
A short description of experiment [3]: qHTS assay for small molecule disruptors of the mitochondrial membrane potential - 1 hr assay (AID 651754; calls by dose curve; note: % is set by controls: 0 for no effect and ±100 for the full control effect; nearly all actives have a fitted effect of over 35% in size). Put shortly:
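In this qHTS format, a 1 hr compound treatment of HepG2 cells precedes Mito-MPS staining, and membrane potential is judged from aggregate (red) against monomer (green) fluorescence intensity.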

Experiment [4] can be described thus: qHTS assay for small molecule disruptors of the mitochondrial membrane potential - 5 hr assay (AID 651755; calls by dose curve; note: % is set by controls: 0 for no effect and ±100 for the full control effect; nearly all actives have a fitted effect of over 40% in size). Put shortly:
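Read-out: ratiometric Mito-MPS fluorescence, green monomer (ex 490/em 535) vs red mitochondrial aggregate (ex 540/em 590). HepG2 cells treated 5 hr at 37C before 30 min dye loading.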

Experiment [5] has as its target Tumor necrosis factor (Homo sapiens) (UniProt P01375). Nature of the experiment: qHTS assay to identify small molecules that stimulate Tumor Necrosis Factor-alpha (TNF-alpha) secretion (AID 651757; active = well fitted curve in the direction sought with a large enough effect in the signal ratio; the % refers to the signal ratio; note: 0% is about no effect). A digest of the protocol: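 Using 3000 THP-1 cells per well, compounds and controls were applied for 17 hrs at 37 C. Detection followed with two labeled anti-TNF-alpha antibodies (cryptate donor, XL665 acceptor) for 3 hr at room temperature, measured by TR-FRET.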

The target in experiment [6] is Peroxisome proliferator-activated receptor alpha (Homo sapiens) (UniProt Q07869). Nature of the experiment: qHTS assay for small molecule agonists of the peroxisome proliferator-activated receptor alpha (PPARalpha) signaling pathway (AID 651778). Note: % of control where 0% means no effect. The settings on record: PathHunter PPARalpha complementation, chemiluminescence, 6 h; max response: stronger effect = higher value. Put shortly:
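Enzyme-fragment complementation assay in which ligand-bound PPARalpha translocates and forms an active enzyme that generates chemiluminescence. Cells were plated overnight, exposed to compound for 6 hr at 37 C, and then given detection reagent for 60 min at room temperature.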

The target of experiment [7] is Nuclear receptor ROR-gamma (Homo sapiens) (UniProt P51449). Nature of the experiment: qHTS assay for small molecule antagonists of the retinoid-related orphan receptor gamma (ROR-gamma) signaling pathway (AID 651802).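 Note: luciferase reporter luminescence driven by ROR response element; % is set by controls: 0 for no effect and ±100 for the full control effect; nearly all actives have a fitted effect of over 60% in size.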 Put shortly: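 Doxycycline-induced reporter activity in engineered CHO cells (TET-inducible ROR, RORE-LUC) was measured by luminescence after 16hr compound exposure at 37C.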

Experiment [8] is described as follows: qHTS assay for small molecule antagonists of the retinoid-related orphan receptor gamma (ROR-gamma) signaling pathway - cell viability counter screen (AID 720652; active = well fitted curve in the direction sought with a large enough effect in the repeat runs; an effect the other way counts as inactive or inconclusive;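 note: compound exposure lasted 16 hr before ATP read; % is set by controls: 0 for no effect and ±100 for the full control effect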). Put shortly:
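ATP-based viability readout in the ROR-gamma reporter CHO cells after 16 hr compound exposure under doxycycline induction.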

Experiment [9] in a line: qHTS assay for small molecule agonists of the antioxidant response element (ARE) signaling pathway measured by Nrf2-dependant transcriptional activity - cell viability counter screen (AID 720653; active = well fitted curve in the direction sought with a large enough effect in the repeat runs; an effect the other way counts as inactive or inconclusive; note: % is set by controls: 0 for no effect and ±100 for the full control effect). The settings on record: ARE-bla HepG2 viability, CellTiter-Glo ATP luminescence, 16 h; stronger effect = lower value. Put shortly: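 ARE-bla HepG2 cells treated with compounds for 16 h at 37C; this counter screen measures viability as intracellular ATP by CellTiter-Glo luminescence after 30 min at room temperature.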

Experiment [10] is described as follows: Cell Proliferation Assay against the TMD8 Cell Line (AID 651645).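 Note: cells exposed to compound for 48 h before reading.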 The settings on record: TMD8 DLBCL cell line proliferation/viability; at 46.1 µM (top of the series) unless noted. Put shortly:
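TMD8 ABC DLBCL cells, 500 per well in phenol red-free RPMI with 5% FBS, were treated with compound by pin transfer and incubated 48 hours at 37C, 5% CO2. Viability was read by CellTiter-Glo luminescence, normalised to DMSO (100%) and 9.2 uM bortezomib (0%).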

Experiment [11] in a line: Cell Proliferation Assay against the HBL1 Cell Line (AID 651646).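 Note: cells exposed to compound for 48 h before reading.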 Particulars: HBL1 DLBCL cells; at 46.1 µM (top of the series) unless noted. A digest of the protocol: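 HBL1, 500 cells/well, RPMI no phenol red + 5% FBS; cpd pinned, 48 h 37C/5% CO2; CellTiter-Glo, 15 min RT, luminescence. % activity: DMSO = 100%, bortezomib 9.2 uM final = 0%.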
Experiment [12] is described as follows: qHTS for small molecule inhibitors of Yes1 kinase: Counter Assay (AID 686950).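 Note: no kinase present so only ADP-Glo detection of a fixed ADP amount is tested; luminescence from ADP-Glo reporting ADP in a fixed ATP and ADP mixture; 0% = DMSO wells with ATP plus ADP and -100% = ATP-only wells without ADP.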 Put shortly:
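No kinase present; 0.08 mM ATP + 0.02 mM ADP in 50 mM Tris pH 7.5, 10 mM MgCl2, 150 mM NaCl, 1 mM DTT; 20 min compound preincubation, 60 min RT, ADP-Glo luminescence, normalized to ATP/ADP (max) and ATP-only (min).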

Experiment [13] is described as follows: qHTS assay to identify small molecules that stimulate interleukin-8 (IL-8) secretion (AID 651758; active = well fitted activation curve with a large enough effect in the signal ratio; the % refers to the signal ratio; note: 0% is about no effect). Put shortly:
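Compounds are added to THP-1 cells (2000 per well) and left 16 hrs at 37 C. A labeled anti-IL-8 antibody pair is then added, and IL-8 secretion is measured by time-resolved FRET after 1-3 hrs at room temperature.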

The nature of experiment [14]: qHTS assay for environmental chemicals that activate the Aryl hydrocarbon Receptor (AhR) signaling pathway (AID 651777). Note: % of control where 0% means no effect; nearly all actives have a fitted effect of over 15% in size. The settings on record: 1A2-DRE human hepatoma cells, luciferase, 24 h; stronger effect = higher value. A digest of the protocol:
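AhR activation is scored as a rise in luciferase from a stable DRE–CYP1A2 promoter construct in human hepatoma cells. Treatment lasts 24 hr at 37 C; detection uses One-Glo after 30 min at room temperature.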

Experiment [15] is described as follows: Cell Proliferation Assay against the TMD8 Cell Line (Caspase readout at 16 hrs) (AID 651712).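 Note: 0% = DMSO and 100% = 9.2 µM bortezomib caspase activation.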 Put shortly: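 Caspase-Glo luminescence after 16 h compound exposure of TMD8 cells, 37 °C, 5% CO2. Medium: RPMI without phenol red, 5% FBS. Normalisation: DMSO = 0%, bortezomib 9.2 uM final = 100%.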
Experiment [16] deals with Tyrosine-protein kinase Yes (Homo sapiens) (UniProt P07947). Nature of the experiment: qHTS for small molecule inhibitors of Yes1 kinase: Primary Screen (AID 686947).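 Note: plate controls were DMSO with enzyme for no effect and no-enzyme DMSO wells for full effect; nearly all actives have a fitted effect of over 60% in size.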 A digest of the protocol:
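In this qHTS format, inhibition is expressed relative to DMSO controls with enzyme (maximum) and without enzyme (minimum). The 60 min room-temperature reaction uses 0.1 mM ATP, with ADP detected by luminescence.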

Experiment [17] is described as follows: qHTS assay for small molecule agonists of the antioxidant response element (ARE) signaling pathway (AID 651741; active = well fitted activation curve with a large enough effect in the signal ratio; the % refers to the signal ratio; note: potency is the fitted concentration of half-maximal effect). Put shortly: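 HepG2 ARE-bla reporter cells, 2,000/well; 5 h settle at 37 C/5% CO2; compound pin transfer (23 nL, DMSO); 16 h at 37 C; LiveBLAzer B/G FRET substrate, 2 h RT; fluorescence intensity read.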

Peroxisome proliferator-activated receptor alpha (Homo sapiens), sequence (Q07869 whole entry, looked up, the tested form may be a part): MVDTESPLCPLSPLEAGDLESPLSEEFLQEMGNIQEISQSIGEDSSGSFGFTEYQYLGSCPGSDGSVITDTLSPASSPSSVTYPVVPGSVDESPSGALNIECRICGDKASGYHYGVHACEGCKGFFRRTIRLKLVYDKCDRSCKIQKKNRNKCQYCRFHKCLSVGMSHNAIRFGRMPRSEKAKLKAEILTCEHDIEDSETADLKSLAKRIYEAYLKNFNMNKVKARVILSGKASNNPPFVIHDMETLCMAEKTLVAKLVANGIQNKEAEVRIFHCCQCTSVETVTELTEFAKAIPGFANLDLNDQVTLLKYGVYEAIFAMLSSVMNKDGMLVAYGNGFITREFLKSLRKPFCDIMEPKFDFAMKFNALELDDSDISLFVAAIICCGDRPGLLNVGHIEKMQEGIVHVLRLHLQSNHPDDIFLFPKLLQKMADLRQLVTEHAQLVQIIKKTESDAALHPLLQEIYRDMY
Tumor necrosis factor (Homo sapiens), sequence (P01375 whole entry, looked up): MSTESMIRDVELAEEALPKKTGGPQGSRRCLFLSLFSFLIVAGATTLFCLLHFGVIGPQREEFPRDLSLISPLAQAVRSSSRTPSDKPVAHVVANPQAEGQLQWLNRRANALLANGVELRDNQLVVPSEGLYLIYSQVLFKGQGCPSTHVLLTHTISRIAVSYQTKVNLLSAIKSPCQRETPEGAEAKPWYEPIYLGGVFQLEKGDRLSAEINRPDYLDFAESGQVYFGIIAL
Nuclear receptor ROR-gamma (Homo sapiens), sequence (P51449 whole entry, looked up): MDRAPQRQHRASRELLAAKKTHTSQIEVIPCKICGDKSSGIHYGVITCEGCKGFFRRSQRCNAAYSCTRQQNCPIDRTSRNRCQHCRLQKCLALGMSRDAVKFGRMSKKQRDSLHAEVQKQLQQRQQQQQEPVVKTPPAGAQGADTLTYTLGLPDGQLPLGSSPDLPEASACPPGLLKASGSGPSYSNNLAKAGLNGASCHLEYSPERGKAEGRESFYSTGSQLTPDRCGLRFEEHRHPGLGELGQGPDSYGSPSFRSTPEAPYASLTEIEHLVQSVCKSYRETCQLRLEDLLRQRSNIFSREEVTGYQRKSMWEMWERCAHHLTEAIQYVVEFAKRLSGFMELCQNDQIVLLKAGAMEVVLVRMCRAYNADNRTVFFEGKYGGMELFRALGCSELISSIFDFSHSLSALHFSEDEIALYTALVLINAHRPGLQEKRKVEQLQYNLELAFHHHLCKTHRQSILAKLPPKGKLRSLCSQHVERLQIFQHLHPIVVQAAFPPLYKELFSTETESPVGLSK
Tyrosine-protein kinase Yes (Homo sapiens), sequence (P07947 whole entry, looked up): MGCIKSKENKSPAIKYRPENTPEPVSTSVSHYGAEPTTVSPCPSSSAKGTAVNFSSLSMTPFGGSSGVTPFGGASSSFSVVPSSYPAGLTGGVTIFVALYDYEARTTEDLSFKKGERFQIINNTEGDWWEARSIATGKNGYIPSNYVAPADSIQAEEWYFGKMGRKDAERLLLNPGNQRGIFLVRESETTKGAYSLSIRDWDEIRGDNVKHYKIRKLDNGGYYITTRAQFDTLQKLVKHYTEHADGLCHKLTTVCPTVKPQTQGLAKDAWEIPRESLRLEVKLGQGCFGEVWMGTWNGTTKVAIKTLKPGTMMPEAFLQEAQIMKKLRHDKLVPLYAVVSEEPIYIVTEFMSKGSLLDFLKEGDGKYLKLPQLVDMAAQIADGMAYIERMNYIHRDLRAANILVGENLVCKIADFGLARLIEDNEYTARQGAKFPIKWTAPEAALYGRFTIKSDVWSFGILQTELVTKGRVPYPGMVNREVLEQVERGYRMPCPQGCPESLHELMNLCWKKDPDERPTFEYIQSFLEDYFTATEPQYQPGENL

With `CCOC(C)=O`, the activation was -1.83% (inactive) in [1] and -0.483% (inactive) in experiment [2]. Besides, the molecule was classed as inactive in experiment [3], in experiment [4], in experiment [5], in [7] and in experiment [8]. Moreover, the values for the max response in experiment [6] and in experiment [9] were 6.06% (inactive) and 1.62% (inactive), respectively.
On to `CCOc1cc2ncc(C#N)c(Nc3ccc(OCc4ccccn4)c(Cl)c3)c2cc1NC(=O)/C=C/CN(C)C`, for which, in [10], the viability (% of control) was -0.655%. Also, the viability, percent of control in [11] was found to be 1.48%. The molecule was classed as inactive in [12].
For the molecule `O=CCCCC=O`, the Potency in [1] was 35.5 µM (active). Moreover, the activation in experiment [2] is 3.18% (inactive). The molecule was classed as inactive in experiment [3], in [4] and in [5]. The max response in experiment [6] was -1.75% (inactive); in [9], -17.7% (inactive).
As for `O=C(O)CCC(=O)C(=O)O`, the activation in experiment [1] was -2.86% (inactive); in experiment [2], 0.211% (inactive); in [14], 0.4% (inactive). For the same molecule, the result in experiment [5], in [7] and in [8] was inactive. Also, in experiment [13], the Potency result is “inactive”. The results for the max response in experiment [6] and in [9] were 4.88% (inactive) and -1.5% (inactive), respectively.
On to `CN(NC(=O)CC(=O)NN(C)C(=S)c1ccccc1)C(=S)c1ccccc1`, for which the viability (% of control) in experiment [10] was 81.1%. Moreover, the viability, percent of control in experiment [11] came to 60.8%. Besides, the Potency result in experiment [15] and in [16] was “inactive” throughout. Moreover, the outcome in experiment [12] was inactive.
Turning to `CCCCC(CC)COC(=O)CC(C(=O)OCC(CC)CCCC)S(=O)(=O)O` (stereo unspecified), the Potency in experiment [17] is 43.3 µM (active). In addition, the activation in [1] is 1.7% (inactive); in [2], -3.42% (inactive); in [14], 0.833% (inactive). In experiment [9], the max response is -6.73% (inactive).
Regarding `CC(C)(C)NC(=O)[C@@H]1C[C@@H]2CCCC[C@@H]2CN1C[C@@H](O)[C@H](Cc1ccccc1)NC(=O)[C@H](CC(N)=O)NC(=O)c1ccc2ccccc2n1`, the outcome in experiment [3], in experiment [4] and in experiment [5] was inactive. In addition, the activation in [14] is 0.529% (inactive). For the same molecule, the figures for the max response in experiment [6] and in [9] were -0.457% (inactive) and -9.17% (inactive), respectively.
For the molecule `Cc1nnc(C(C)C)n1C1CC2CCC(C1)N2CC[C@H](NC(=O)C1CCC(F)(F)CC1)c1ccccc1` (stereo partly specified), the viability (% of control) in experiment [10] stood at 86.2%. In addition, the viability, percent of control in experiment [11] was 87.3%. For the same molecule, the Potency result in [15] is “inactive”. Moreover, the call in experiment [12] was inactive.
Turning to `IC(I)I`, the Potency in [17] was 68.6 µM (active). Besides, the activation in [1] was -2.94% (inactive) and -3.68% (inactive); in experiment [14], 3.72% (inactive). Further, the molecule was classed as inactive in experiment [5] and in experiment [8]. Besides, the Potency result in [13] is “inactive”. Also, the max response in experiment [6] is -6.19% (inactive) and -2.33% (inactive); in experiment [9], 1.96% (inactive) and -3.08% (inactive).
